Source: PubChem (National Center for Advancing Translational Sciences (NCATS))
GCN5L2 inh: inhibitors of human GCN5L2 histone acetyltransferase; 390,000 compounds, 0.21% hits; AID 504327; Q92830; Potency, µM (top dose mostly 58.9 µM), without a hit: top-dose activity change, negative = inhibition, hits mostly inhibitors; GCN5L2 HAT assay, ThioGlo1 CoA-SH fluorescence; further: on the % scale 0 is the no-effect control and ±100 the full control effect
Target sequence (Q92830 whole entry, looked up): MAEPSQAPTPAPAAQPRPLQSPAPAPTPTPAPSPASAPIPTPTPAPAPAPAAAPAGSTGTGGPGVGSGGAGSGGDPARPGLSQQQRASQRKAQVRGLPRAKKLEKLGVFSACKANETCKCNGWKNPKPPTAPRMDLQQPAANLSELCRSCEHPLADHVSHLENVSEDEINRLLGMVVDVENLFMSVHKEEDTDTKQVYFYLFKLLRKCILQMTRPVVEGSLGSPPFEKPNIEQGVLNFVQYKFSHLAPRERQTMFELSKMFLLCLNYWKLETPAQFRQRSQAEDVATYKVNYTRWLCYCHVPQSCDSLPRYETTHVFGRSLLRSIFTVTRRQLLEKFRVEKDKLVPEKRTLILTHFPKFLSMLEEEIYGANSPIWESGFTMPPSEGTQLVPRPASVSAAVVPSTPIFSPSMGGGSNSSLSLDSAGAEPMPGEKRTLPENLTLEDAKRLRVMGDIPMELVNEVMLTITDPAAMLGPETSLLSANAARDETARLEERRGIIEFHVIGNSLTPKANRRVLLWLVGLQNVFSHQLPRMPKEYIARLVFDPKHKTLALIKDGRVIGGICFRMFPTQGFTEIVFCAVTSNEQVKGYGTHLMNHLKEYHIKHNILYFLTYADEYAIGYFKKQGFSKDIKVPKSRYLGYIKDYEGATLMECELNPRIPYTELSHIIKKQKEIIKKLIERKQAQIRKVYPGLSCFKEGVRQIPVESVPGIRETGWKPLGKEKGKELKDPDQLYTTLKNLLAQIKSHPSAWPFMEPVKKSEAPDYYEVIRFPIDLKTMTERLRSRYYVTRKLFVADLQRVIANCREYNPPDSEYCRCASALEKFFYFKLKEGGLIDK
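ThioGlo1-coupled HAT assay: 20nM GCN5L2, 70uM acetyl-CoA, 75uM H3(1-25) peptide, pH 7.5. Fluorescence read at 340/540nm at start and after 20 min at room temperature.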
Mito fusion yeast: mitochondrial division inhibition or fusion activation; S. cerevisiae fusion-defective mutant growth rescue, CellTiterGlo 48 h; Potency, µM (titrated, usually from 46.1 µM), without a hit: at the top dose growth rescue (activation), usual class: activators; 320,000 compounds, 0.23% hits; further: % of control where 0% means no effect; nearly all actives have a fitted effect of over 45% in size
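Compounds are tested for their ability to restore growth of mitochondrial fusion-defective yeast strains at non-permissive 37C in YPEG medium over 48 hours. Viability is quantified by luciferase luminescence.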
GLS inhibitor: inhibitors of human glutaminase (GLS) | O94925 | GLS enzymatic activity, qHTS titration | Potency, µM (highest dose often 45.5 µM), inactives show at the top dose activity change, negative = inhibition, most hits filed as inhibitors | 410,000 compounds, 0.21% hits | AID 624170; further: on the % scale 0 is the no-effect control and ±100 the full control effect
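Assay buffer: 45 mM KH2PO4 pH 8.2, 0.02% Tween-20. hKGA acts on L-glutamine (1 mM solution added); product glutamate is reported by an oxidase/peroxidase Amplex Red coupling, with fluorescence taken at baseline and 30 min.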
PLK1 PBD block: blocks phosphopeptide binding to human PLK1 polo-box domain; P53350; Plk1 PBD binding of FITC phosphopeptide, fluorescence polarization; Potency, µM, without a hit: max response, negative = inhibition, most hits filed as inhibitors; 360,000 compounds, 2.8% hits; AID 720504; further: series mostly up to about 57 µM; on the % scale 0 is the no-effect control and ±100 the full control effect; nearly all actives have a fitted effect of over 65% in size
VDR inh: inhibitors of human vitamin D receptor | VDR-SRC2-3 peptide fluorescence polarization, 2 h | 400,000 compounds, 0.93% hits | P11473 | Potency, µM, without a hit: max response, negative = inhibition, actives largely listed as inhibitors; further: on the % scale 0 is the no-effect control and ±100 the full control effect
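Compounds are added to VDR with labelled SRC2-3 coactivator peptide and held 2 h at room temperature. Inhibition of the VDR–peptide interaction is then read as a change in fluorescence polarization.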
PKM2 activator: increases activity of human pyruvate kinase M2; P14618; purified PKM2, Kinase-Glo ATP luminescence, activation; response scale: 0% is enzyme alone, no compound; Potency, µM (top dose mostly 57.5 µM), without a hit: at the highest dose activation, most hits filed as activators; 260,000 compounds, 0.34% hits; AID 1631; further: on the % scale 0 is the no-effect control and ±100 the full control effect; nearly all actives have a fitted effect of over 55% in size
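Purified hPK-M2 (>95% pure) converted ADP (0.1 mM final) to ATP with 0.5 mM PEP in 50 mM imidazole pH7.2, KCl, MgCl2, Tween 20, BSA; 1 h at room temperature. ATP detected by Kinase-Glo luminescence.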
Starred values were filed as active, the others as inactive; ? = inconclusive; . = no result shown; [ ] = another dose, or the depositor's remark. Compounds with a hit are over-represented: about 3.4% of the library has one in this group of screens. The call rests on the fitted dose curve; in most records, active means well fitted curve in the direction sought with a large enough effect; inconclusive means small, poorly fitted or top-dose-only effect, or another doubt; inactive means no such curve, though single readings can be large; an effect the other way counts as inactive or inconclusive. Potency means the concentration at half of the fitted maximal effect.

SMILES	GCN5L2 inh	Mito fusion yeast	GLS inhibitor	PLK1 PBD block	VDR inh	PKM2 activator
CCOc1cc(/C=N/NS(=O)(=O)c2ccccc2)ccc1OS(=O)(=O)c1ccc(C)cc1	-9%	2%	-3%	-4%	-1%	30%
COc1ccc(NC(=O)N2CC3(CCN(C(=O)c4ccco4)CC3)C2)cc1	-5%	.	.	.	-17%	.
CCOC(=O)CSc1n[nH]c(-c2ccco2)n1	-1%	1%	6%	30µM*	-26%	0%
Cc1noc(C)c1S(=O)(=O)NC(=O)C1(C)CCN1C(=O)Cc1ccc(Cl)cc1Cl (stereo unspecified)	.	.	4%	-3%	.	.
CC(=O)Nc1ccc(Nc2nc(-c3sc(NC(C)=O)nc3C)cs2)cc1	-15%	0%	44%	24µM*	32µM*	0%
O=c1[nH]c2c(s1)C=Nc1ccccc1N2	-1%	-5%	23%	13µM*	4%	-2%
CCOCCn1c(SC)nc2c1c(=O)[nH]c(=O)n2C	-2%	-14%	0%	24µM*	-17%	-2%
CCc1cc2c3c(c1)C(C)CC(C)(C)N3C(=O)/C2=C1\SC(=O)NC1=O (stereo unspecified)	0%	22%	0%	30µM*	0%	3%
Nc1nc(Cl)nc2ncn(Cc3ccccc3)c12	3%	-6%	1%	-13%	-2%	14%
Cc1nn(CC(O)COc2ccc3c(c2)CCC3)c(C)c1C (stereo unspecified)	-1%	-8%	?	3.4µM*	-12%	-3%
CCCN1CCN(CCNC(=O)Nc2ccc(OC)cc2OC)CC1	-7%	.	10%	.	6%	.
CC(C)N(Cc1nc(COc2ccccc2)no1)Cc1nccn1C	-3%	-9%	3%	-4%	15%	5%
CC(C)(C#N)NC(=O)C(=O)c1c(-c2ccccc2)cc2ccccn12	-7%	-1%	-1%	-3%	6%	-4%
C#C[C@]1(O)CC[C@@H]2[C@H]3CCC4=Cc5oncc5C[C@]4(C)[C@@H]3CC[C@@]21C	2%[21.4 µM]	.	.	.	-18%	.
O=C(CSc1nnc(-c2cccnc2)n1-c1ccccc1)Nc1ccccn1	-12%	0%	?	3.4µM*	-18%	-3%
CCOc1ccc(NC(=O)COc2ccccc2)c([N+](=O)[O-])c1	1%	4%	?	24µM*	?	9%
CC(=O)c1c(C)[nH]c(C(=O)N2CCCCCC2)c1C	-4%	3%	?	2.7µM*	-28%	0%
CCCc1cc(=O)[nH]c(SCC(=O)N2CCCc3ccccc32)n1	7%	-1%	-22%	21µM*	-14%	1%
COc1cc(NC(=S)N2CCN(c3ccccn3)CC2)c(OC)cc1Cl	37%	-2%	7%	24µM*	?	8%
Cc1[nH]c(C)c(S(=O)(=O)NCCc2ccc(S(N)(=O)=O)cc2)c1C(=O)N1CCCC1	-3%	0%	14%	27µM*	-21%	.
O=C(c1ccc2c(c1)OCO2)N1CCN(c2ccc(Cl)cc2)CC1	0%	-4%	12%	-2%	-3%	-3%
Cc1ccc(NC(=O)COC(=O)C2CC2(Cl)Cl)cc1C (stereo unspecified)	-10%	-10%	3%	27µM*	1%	-13%
Cc1nc2sccn2c(=O)c1S(=O)(=O)N1CCN(c2ccccc2)CC1	-5%	-4%	1%	-6%	-14%	1%
O=C(COc1ncnc2sccc12)NC1CCCCC1	-4%	2%	5%	4%	-15%	.
Cn1c(SCC(=O)N2CCc3ccccc32)nc2cccnc21	-1%	5%	35%	24µM*	-25%	-1%
COc1ccc(N2CC(C(=O)N[C@@H](CC(C)C)C(=O)NC3CCCC3)CC2=O)cc1 (stereo partly specified)	-2%	-1%	-13%	-1%	-2%	.
CCCC[C@]12Cc3ccccc3C(O1)c1c(c3ccccc3oc1=O)O2	-2%[12.7 µM]	0%[9.22 µM]	.	.	.	-2%[11.5 µM]
O=C(CCCSc1ccccc1)Nc1nc(-c2ccccn2)cs1	-9%	18%	-4%	21µM*	?	8%
COc1ccc(-c2cc(C(=O)Nc3ccc(S(=O)(=O)Nc4onc(C)c4C)cc3)c3ccccc3n2)cc1	-19%	6%	14%	?	-18%	4%
